Shown are actives, neighbours in structure and some others; about 2.4% of the full set was active somewhere.
PfM18AAP inh: blocks P. falciparum M18 aspartyl aminopeptidase; recombinant PfM18AAP, H-Glu-NHMec fluorogenic cleavage; AID 1822; inhibition, % at 7.35 µM; 290,000 compounds, 1.2% hits;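 active = inhibition above the campaign mean inhibition over all tested compounds plus 3 SD, cut at about 28% in these data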
Yeast superoxide: caloric restriction mimetics inhibiting age-related superoxide in yeast; S. cerevisiae aged cells, superoxide DHE fluorescence; active compounds read low; superoxide response (% of plate mean), % at 10 µM; 330,000 compounds, 0.18% hits; AID 2690;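 active = superoxide response under a set limit, about three screen SD below normal, cut at about 65% in these data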;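 note: yeast aged for seven days with compound at 30 °C before DHE staining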
PfGluPho inh: PfG6PD (Plasmodium falciparum) enzyme inhibition | inhibition, % at 20 µM | PfGluPho enzyme, NADPH resazurin-diaphorase fluorescence | AID 504690 | 350,000 compounds, 0.78% hits;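 active = inhibition reaching at least a set limit at 20 µM in the primary screen, cut at about 59% in these data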
APOBEC3G inh: APOBEC3G (human) deaminase inhibition; inhibition, % at 20 µM; recombinant A3G, ssDNA deamination FAM/TAMRA fluorescence; 330,000 compounds, 0.28% hits;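 active = inhibition of at least 40% at 20 µM, with no more than 30% in the related APOBEC3A deaminase screen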
Target sequence (Q9HC16 whole entry, looked up): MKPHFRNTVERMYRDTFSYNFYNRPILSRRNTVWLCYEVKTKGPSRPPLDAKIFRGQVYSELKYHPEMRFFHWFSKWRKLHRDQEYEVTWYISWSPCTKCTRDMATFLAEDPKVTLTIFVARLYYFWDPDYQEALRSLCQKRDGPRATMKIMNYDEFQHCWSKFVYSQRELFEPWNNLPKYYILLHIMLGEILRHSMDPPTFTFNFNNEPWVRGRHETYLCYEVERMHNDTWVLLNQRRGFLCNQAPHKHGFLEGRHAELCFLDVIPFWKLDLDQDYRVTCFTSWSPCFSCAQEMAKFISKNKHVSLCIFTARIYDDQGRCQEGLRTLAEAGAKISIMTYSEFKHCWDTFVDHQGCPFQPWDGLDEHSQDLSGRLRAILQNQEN
A3A deaminase: human APOBEC3A DNA deaminase inhibition; 330,000 compounds, 0.41% hits; inhibition, % at 20 µM; recombinant A3A, FAM/TAMRA ssDNA deamination fluorescence; AID 493011;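 active = at least 40% inhibition at 20 µM here, with at most 30% in a related deaminase screen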
Target sequence (P31941 whole entry, looked up): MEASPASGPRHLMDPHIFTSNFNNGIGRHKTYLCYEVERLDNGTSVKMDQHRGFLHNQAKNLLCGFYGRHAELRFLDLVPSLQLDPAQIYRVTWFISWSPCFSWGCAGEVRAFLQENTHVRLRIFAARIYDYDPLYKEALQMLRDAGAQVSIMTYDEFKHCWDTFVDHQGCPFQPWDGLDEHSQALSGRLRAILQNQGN
PfG6PD confirm: PfG6PD inhibition, single-dose confirmed; shares compounds with PfGluPho inh; recombinant PfGluPho, NADPH-diaphorase-resazurin fluorescence; inhibition, % at 20 µM; 2,400 compounds, 34% hits; AID 504753;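 active = inhibition of at least 50% at 20 µM in any single replicate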
Diaph ctr 10uM: inhibits diaphorase or oxidizes, flagging false PfG6PD hits | 820 compounds, 39% hits | AID 504862 | shares compounds with PfGluPho inh | inhibition, % at 20 µM | diaphorase-coupled resazurin reduction, fluorescence, NADPH 10 uM;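 active = average inhibition reaching 50% or more with the compound at 20 µM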;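 note: resorufin red fluorescence formed as diaphorase reduces resazurin using NADPH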
Diaphorase 30uM: inhibits diaphorase or oxidizes, flagging false PfG6PD hits; Diaphorase/resazurin coupled assay, resorufin fluorescence, 30 uM NADPH; inhibition, % at 20 µM; 820 compounds, 29% hits; AID 504863; shares compounds with PfGluPho inh;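 active = inhibition averaging 50% or more, tested at 20 µM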
Hits are given with their value; – = inactive; · = no result given.

SMILES	PfM18AAP inh	Yeast superoxide	PfGluPho inh	APOBEC3G inh	A3A deaminase	PfG6PD confirm	others
COc1ccc(NC(=O)c2ccc(NC(=O)CN3CCN(c4ccc(O)cc4)CC3)cc2)cc1	·	·	75	·	·	–
O=C(Nc1cc(S(=O)(=O)N2CCOCC2)ccc1N1CCCCC1)c1ccccc1Br	·	–	68	–	–	–
C=CCOc1ccc(C2C(C#N)=C(N)N(N(C)C)C3=C2C(=O)CCC3)cc1 (stereo unspecified)	–	–	–	–	–	·
COCc1cc(=O)n2[nH]c(C(C)(C)C)cc2n1	–	–	61.0	–	–	48.4	Diaph ctr 10uM=–;Diaphorase 30uM=–
CCOc1cc(/C=N/O)cc(Br)c1OCc1ccc(Cl)cc1	–	–	76	–	–	–
Cc1cc(C=C2C(=O)c3ccccc3C2=O)c(C)n1-c1ccc(C(=O)O)cc1	–	–	100	–	–	73	Diaph ctr 10uM=54;Diaphorase 30uM=61
CC(C)c1ccccc1-n1c(SCc2cc(=O)oc3ccc4ccccc4c23)nnc1-c1cccnc1	–	–	61	–	–	–
Cc1ccsc1/C=N\NC(=O)CC(=O)NCc1ccccc1	–	–	86	–	–	73	Diaph ctr 10uM=61;Diaphorase 30uM=–
Cc1[nH]c2ccccc2c1/C=N/NC(=O)c1cccc(S(=O)(=O)Nc2cccc(C(F)(F)F)c2)c1	–	–	66	–	–	–
COc1cc(SC)ccc1C(=O)Nc1ccc(C)cc1	–	–	61	–	–	–
COc1ccc(-c2csc(NC(=O)CS(=O)(=O)c3ccccc3)n2)cc1	·	–	68	–	–	–
CN(C)CCCNC(=O)c1cc(C(=O)c2ccccc2)c[nH]1	–	–	–	–	–	·
Cc1ccc(C)[n+](CC(=O)c2ccc(-c3ccccc3)cc2)c1	–	–	–	–	–	·
O=C1OC(c2ccc3ccccc3c2O)(c2ccc3ccccc3c2O)c2ccccc21	·	·	75	·	·	57	Diaph ctr 10uM=–;Diaphorase 30uM=–
CN(C)CCn1c2c(c(SCC(=O)Nc3cccc4ccccc34)nc1=O)CCC2	·	–	–	–	–	·
COc1cc(C(=O)NN2C(=O)NC3(CCC(C)CC3)C2=O)ccc1OC(F)F (stereo unspecified)	·	–	–	–	–	·
C/C(=N\NC(=O)c1c(C)nc2ccccn12)c1ccccc1F	–	–	–	–	–	·
Cc1nc(N2CCC3(CC2)OCCO3)c2nnn(Cc3ccccc3F)c2n1	–	–	61	–	–	–
Cc1cc(O)c(Sc2ncn[nH]2)cc1NS(=O)(=O)c1ccc(Cl)cc1	·	–	–	–	–	·
N#CC1=C(N)SC(N)=C(C#N)C1C1C=CCCC1 (stereo unspecified)	–	–	–	–	–	·
Cc1cc(C=C2C(=O)c3ccccc3C2=O)c(C)n1-c1ccccc1	–	–	–	–	–	·
COC(=O)CC(c1ccc(OC)c(OC)c1)c1ccc(OC)c(OC)c1	–	–	–	–	–	·
Cc1c(O)cc2n(c1=O)-c1ccccc1C2(C)C	–	–	–	–	–	·
Cc1nc2ccc(NC(=O)c3ccc(Cl)nc3)cc2s1	–	–	–	–	–	·
O=C(Nc1ccc2nc(-c3ccccc3)[nH]c2c1)c1cccs1	–	–	76	–	–	–
SMILES	PfM18AAP inh	Yeast superoxide	PfGluPho inh	APOBEC3G inh	A3A deaminase	PfG6PD confirm	others
COc1cc(CNCc2ccco2)ccc1OCc1ccccc1	–	–	–	–	–	·
O=C(Nc1ccccc1SC(=O)c1ccccc1)c1ccccc1	·	·	63.9	·	·	–
Cc1ccc(SC2=C(Sc3ccc(C)cc3)C(=O)c3ccccc3C2=O)cc1	–	–	90	–	–	62	Diaph ctr 10uM=–;Diaphorase 30uM=–
CCN(CC)C(=O)CSc1nc(-c2cccs2)cc(-c2cccs2)c1C#N	–	–	70	–	–	–
Cc1ccc(/C=C/C(=O)NCc2ccc(S(N)(=O)=O)cc2)o1	–	·	68	·	·	58	Diaph ctr 10uM=–;Diaphorase 30uM=–
Cc1ccc(S(=O)(=O)Nc2ccccc2N=Cc2ccc([N+](=O)[O-])cc2[N+](=O)[O-])cc1	·	·	83.7	·	·	–
CC(/C=N/N1CCN(c2ccccc2)CC1)=C\c1ccccc1	–	–	–	–	–	·
ONC(=Nc1ccccc1Cl)c1c(F)cccc1F	·	–	–	–	–	·
O=C(O)c1ccc(S(=O)(=O)NCC2CCCO2)cc1 (stereo unspecified)	–	–	–	–	–	·
CC(=O)NNC(=S)NC(=O)c1ccc(C)cc1	–	–	–	–	–	·
Cc1nn(-c2cccc(Cl)c2)c2nc(-c3ccco3)cc(C(=O)O)c12	–	–	–	–	–	·
Cc1cccc(C(=O)OCC(=O)N(CC(C)C)c2c(N)n(Cc3ccccc3)c(=O)[nH]c2=O)c1O	·	–	–	–	–	·
CCOC(=O)c1sc2nc(N3CCCC3)c3c(c2c1N)CC(C)(C)OC3	–	–	–	–	–	·
CC(C)c1nnc2n1N=C(c1ccc(Cl)cc1)CS2	–	–	–	–	–	·
Nc1ccc(Oc2ncccn2)cc1	28	–	66	–	–	–
OCC1OC(n2cnc3c(NCc4ccccc4O)ncnc32)C(O)C1O (stereo unspecified)	·	·	–	·	·	·
COc1cc(C2CC(=O)N3CN(Cc4ccco4)CSC3=C2C#N)ccc1OCc1ccccc1 (stereo unspecified)	–	–	60	–	–	–
O=C1C=CC(=O)N1c1ccc2c(c1)Cc1cc(F)ccc1-2	·	·	84	·	·	–
COC1=C(Br)C(=O)c2nc(C)ccc2C1=O	·	·	101	·	·	74	Diaph ctr 10uM=–;Diaphorase 30uM=–
CCOc1cc(N2CCOCC2)c(OCC)cc1NC(=O)CN1C(=O)NC2(CCCCC2C)C1=O (stereo unspecified)	·	·	–	–	–	·
Cc1ccsc1/C=N/NC(=O)c1cccc(S(=O)(=O)Nc2ccccc2Cl)c1	–	–	64.3	–	–	60.4	Diaph ctr 10uM=–;Diaphorase 30uM=–
O=C(Nc1cc(S(=O)(=O)N2CCOCC2)ccc1N1CCCC1)c1ccc(Cl)cc1	·	·	60	–	–	–
Cc1ccc2nc3c(cc2c1)c(NC(=O)C(C)(C)C)nn3CC(C)C	–	–	–	–	–	·
COc1ccc(-c2cc3nc(C)cc(C)n3n2)cc1	–	–	61	–	–	–
COc1ccc(-c2cn3cc(C)ccc3n2)cc1F	–	–	107	–	–	73	Diaph ctr 10uM=64;Diaphorase 30uM=54
CCOc1ccccc1-n1c(=S)sc2c(=O)n(-c3ccc(C)cc3)c(=S)[nH]c21	–	–	98	–	–	78	Diaph ctr 10uM=56;Diaphorase 30uM=51
CCC1(CC)CNC(=O)NC1	·	·	–	·	·	·
N#Cc1cnn(-c2ccccc2)c1NC(=O)CN1CCN(c2ccccc2)CC1	–	–	–	–	–	·
